Measured values taken from PubChem BioAssay (EPA / NIEHS).
Calls of active or inactive are those of the source. Rule for the calls: active = hit-call score of the fitted dose curve at least 0.9, where 1 is the maximum; inactive = score below 0.9.

Assays:
Details in all cases: mRNA level, 48 h; actives raise or lower the signal
[1] = read-out: Glutamate-cysteine ligase catalytic (GCLC), GCLC (gene 2729); test: LTEA_HepaRG_GCLC: Life Technologies and Expression Analysis (LTEA) Assay for Glutamate-cysteine ligase catalytic (GCLC) using HepaRG (AID 2283498)
Summary of the method: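 Expression by TaqMan qRT-PCR, normalized to three housekeeping genes (ACTB, GAPDH, POLR2A), with up- or down-regulation fitted against DMSO. HepaRG cells dosed in duplicate for 48 h with 8 half-log concentrations up to 100 uM, vehicle 0.5% DMSO.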

[2] = read-out: growth arrest and DNA damage 45 (GADD45G), GADD45G (gene 10912); test: LTEA_HepaRG_GADD45G: Life Technologies and Expression Analysis (LTEA) Assay for growth arrest and DNA damage 45 (GADD45G) using HepaRG (AID 2283499)
Summary of the method: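 HepaRG, 48 h exposure, top 100 uM, half-log 8-point series, 0.5% DMSO vehicle, duplicates. Readout: GADD45G transcript by qRT-PCR (Fluidigm array), housekeeping-normalised (ACTB/GAPDH/POLR2A). Bidirectional curve fit vs DMSO baseline.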

[3] = read-out: Glutamate-cysteine ligase regulatory (GCLM), GCLM (gene 2730); test: LTEA_HepaRG_GCLM: Life Technologies and Expression Analysis (LTEA) Assay for Glutamate-cysteine ligase regulatory (GCLM) using HepaRG (AID 2283500)
Summary of the method: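 Endpoint is GCLM transcript level by qRT-PCR, normalized to three housekeeping genes, after 48 h chemical exposure of human HepaRG cells (0.5% DMSO vehicle, top 100 uM, half-log dilutions). Fitting was bidirectional relative to DMSO.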

[4] = read-out: Glutathione S-transferase M3 (GSTM3), GSTM3 (gene 2947); test: LTEA_HepaRG_GSTM3: Life Technologies and Expression Analysis (LTEA) Assay for Glutathione S-transferase M3 (GSTM3) using HepaRG (AID 2283501)
Summary of the method: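 qRT-PCR read-out of GSTM3 transcript, normalized to three housekeeping genes, from human HepaRG cells after 48 h chemical exposure. Eight-point half-log series, top 100 uM, 0.5% DMSO vehicle; gain or loss fitted relative to DMSO baseline.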

[5] = read-out: Hypoxia-inducible factor 1-alpha (Homo sapiens) (UniProt Q16665); test: LTEA_HepaRG_HIF1A: Life Technologies and Expression Analysis (LTEA) Assay for Hypoxia-inducible factor 1 (HIF1A) Trancription factor using HepaRG (AID 2283503)
Summary of the method: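 HIF1A transcript level read by qRT-PCR (ACTB, GAPDH, POLR2A normalization) after 48 h chemical exposure of HepaRG cultures. Eight half-log concentrations, top 100 uM, 0.5% DMSO vehicle, duplicates; bidirectional curve fit against DMSO baseline.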

[6] = read-out: 3-Hydroxy-3-Methylglutaryl-CoA Synthase 2 (HMGCS2), HMGCS2 (gene 3158); test: LTEA_HepaRG_HMGCS2: Life Technologies and Expression Analysis (LTEA) Assay for 3-Hydroxy-3-Methylglutaryl-CoA Synthase 2 (HMGCS2) using HepaRG (AID 2283504)
Summary of the method: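 qRT-PCR read-out of HMGCS2 transcript, normalised to three housekeeping genes, in HepaRG cells after 48 h chemical exposure. Eight-point curves from 100 uM, half-log dilutions, 0.5% DMSO vehicle; gain or loss fitted relative to DMSO baseline.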

[7] = read-out: HGF (gene 3082); test: LTEA_HepaRG_HGF: Life Technologies and Expression Analysis (LTEA) Assay for Hepatocyte Growth Facto (HGF) using HepaRG (AID 2283505)
Summary of the method: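 HepaRG, 48 h dosing, 8-pt half-log series from 100 uM in 0.5% DMSO, duplicates. Readout: TaqMan qRT-PCR of HGF mRNA, housekeeping-normalized; bidirectional curve fit vs DMSO baseline.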

[8] = read-out: Insulin Like Growth Factor 1 (IGF1), IGF1 (gene 3479); test: LTEA_HepaRG_IGF1: Life Technologies and Expression Analysis (LTEA) Assay for Insulin Like Growth Factor 1 (IGF1) using HepaRG (AID 2283506)
Summary of the method: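 Cells are thawed, plated and cultured 48 h, then exposed in duplicate to chemical (highest 100 uM, half-log steps, 0.5% DMSO) for another 48 h. Total RNA is analysed by Fluidigm qRT-PCR for IGF1 expression relative to vehicle.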

[9] = read-out: Intercellular Adhesion Molecule 1 (ICAM1), ICAM1 (gene 3383); test: LTEA_HepaRG_ICAM1: Life Technologies and Expression Analysis (LTEA) Assay for Intercellular Adhesion Molecule 1 (ICAM1) using HepaRG (AID 2283507)
Summary of the method: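 HepaRG, 48 h exposure, 8-pt half-log series from 100 uM, 0.5% DMSO vehicle, duplicates. Readout: TaqMan qRT-PCR mRNA, housekeeping-normalized (ACTB/GAPDH/POLR2A). Bidirectional curve fit vs DMSO baseline.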

[10] = read-out: Insulin-like growth factor-binding protein 1 (IGFBP1), IGFBP1 (gene 3484); test: LTEA_HepaRG_IGFBP1: Life Technologies and Expression Analysis (LTEA) Assay for Insulin-like growth factor-binding protein 1 (IGFBP1) using HepaRG (AID 2283508)
Summary of the method: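 qRT-PCR mRNA read-out (TaqMan, Fluidigm array), normalised to three housekeeping genes; HepaRG cells, 48 h exposure, 8-pt half-log series from 100 uM, 0.5% DMSO vehicle; bidirectional curve fit vs DMSO baseline.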

[11] = read-out: Interleukin 6 (IL6), IL6 (gene 3569); test: LTEA_HepaRG_IL6: Life Technologies and Expression Analysis (LTEA) Assay for Interleukin 6 (IL6) using HepaRG (AID 2283509)
Summary of the method: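 Transcript levels, normalized to three housekeeping genes, were quantified by qRT-PCR after 48 h chemical treatment of HepaRG cells. Eight-point half-log series from 100 uM in 0.5% DMSO, duplicates. Fitted both directions against DMSO baseline.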

[12] = read-out: Interleukin 6 Receptor (IL6R), IL6R (gene 3570); test: LTEA_HepaRG_IL6R: Life Technologies and Expression Analysis (LTEA) Assay for Interleukin 6 Receptor (IL6R) using HepaRG (AID 2283510);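 for AC50: differentiated human HepaRG liver cells in serum-free induction medium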
Summary of the method: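 Cells were thawed, plated and cultured 48 h, then medium was changed to serum-free induction medium. Chemicals were added in duplicate (100 uM top, half-log steps, 0.5% DMSO) for 48 h. Lysates were analyzed by qRT-PCR for IL6R expression.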

[13] = read-out: Potassium channel subfamily K member 1 (KCNK1), KCNK1 (gene 3775); test: LTEA_HepaRG_KCNK1: Life Technologies and Expression Analysis (LTEA) Assay for Potassium channel subfamily K member 1 (KCNK1) using HepaRG (AID 2283511)
Summary of the method: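 KCNK1 transcript measured by TaqMan qRT-PCR against three housekeeping genes, after HepaRG cells were treated 48 h with eight half-log concentrations (top 100 uM, 0.5% DMSO). Curves fitted bidirectionally relative to vehicle.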

[14] = read-out: Keratin 19 (KRT19), KRT19 (gene 3880); test: LTEA_HepaRG_KRT19: Life Technologies and Expression Analysis (LTEA) Assay for Keratin 19 (KRT19) using HepaRG (AID 2283512)
Summary of the method: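 HepaRG, 48 h chemical exposure, 8-pt half-log CRC from 100 uM, 0.5% DMSO vehicle, duplicates. Readout: TaqMan qRT-PCR of KRT19 mRNA, housekeeping-normalized (ACTB/GAPDH/POLR2A). Bidirectional fit vs DMSO baseline.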

[15] = read-out: Lipase C (LIPC), LIPC (gene 3990); test: LTEA_HepaRG_LIPC: Life Technologies and Expression Analysis (LTEA) Assay for Lipase C (LIPC) using HepaRG (AID 2283514)
Summary of the method: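 LIPC expression was quantified by qRT-PCR against three housekeeping genes (ACTB, GAPDH, POLR2A). Differentiated human HepaRG cells received eight half-log doses (top 100 uM, 0.5% DMSO) in duplicate for 48 h; fitting bidirectional relative to DMSO.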

[16] = read-out: Lipoprotein lipase (LPL), LPL (gene 4023); test: LTEA_HepaRG_LPL: Life Technologies and Expression Analysis (LTEA) Assay for Lipoprotein lipase (LPL) using HepaRG (AID 2283515)
Summary of the method: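 LPL transcript levels quantified by TaqMan qRT-PCR against three housekeeping genes after 48 h chemical treatment of HepaRG cells. Eight-point half-log series from 100 uM in 0.5% DMSO, tested in duplicate; bidirectional fitting versus vehicle.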

[17] = read-out: MicroRNA 122 (MIR122), gene 406906; test: LTEA_HepaRG_MIR122: Life Technologies and Expression Analysis (LTEA) Assay for MicroRNA 122 (MIR122) using HepaRG (AID 2283516); note: the transcript read is the microRNA miR-122
Summary of the method: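 Human liver HepaRG cultures receive test chemicals for 48 h at eight half-log concentrations from 100 uM. Expression is quantified by qRT-PCR with ACTB/GAPDH/POLR2A normalization and fitted bidirectionally against 0.5% DMSO.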

[18] = read-out: matrix metalloproteinase-10 (MMP10), MMP10 (gene 4319); test: LTEA_HepaRG_MMP10: Life Technologies and Expression Analysis (LTEA) Assay for matrix metalloproteinase-10 (MMP10) using HepaRG (AID 2283517)
Summary of the method: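 Expression measured by TaqMan qRT-PCR with ACTB/GAPDH/POLR2A normalisation after 48 h chemical exposure of HepaRG cells. Eight half-log concentrations, top 100 uM, 0.5% DMSO vehicle, duplicates; gain or loss fitted against vehicle.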

[19] = read-out: Heat shock 70 kDa protein 1 (HSPA1A), gene 3303; test: LTEA_HepaRG_HSPA1A: Life Technologies and Expression Analysis (LTEA) Assay for Heat shock 70 kDa protein 1 (HSPA1A) using HepaRG (AID 2283502)
Summary of the method: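 Cells were plated and cultured for 48 h, then switched to serum-free induction medium. Chemicals were added at eight half-log concentrations up to 100 uM for 48 h. RNA was then isolated and HSPA1A measured by qRT-PCR with bidirectional curve fitting against DMSO.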

[20] = read-out: JUN Transcription Factor, JUN (gene 3725); test: LTEA_HepaRG_JUN: Life Technologies and Expression Analysis (LTEA) Assay for JUN Transcription Factor using HepaRG (AID 2283513)
Summary of the method: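 Read-out is JUN transcript level by TaqMan qRT-PCR, normalized to ACTB, GAPDH and POLR2A, after 48 h chemical treatment of HepaRG cells. Concentration-response spanned eight half-log points up to 100 uM in 0.5% DMSO.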

Measured: AC50

Hypoxia-inducible factor 1-alpha (Homo sapiens), sequence (Q16665 whole entry, looked up): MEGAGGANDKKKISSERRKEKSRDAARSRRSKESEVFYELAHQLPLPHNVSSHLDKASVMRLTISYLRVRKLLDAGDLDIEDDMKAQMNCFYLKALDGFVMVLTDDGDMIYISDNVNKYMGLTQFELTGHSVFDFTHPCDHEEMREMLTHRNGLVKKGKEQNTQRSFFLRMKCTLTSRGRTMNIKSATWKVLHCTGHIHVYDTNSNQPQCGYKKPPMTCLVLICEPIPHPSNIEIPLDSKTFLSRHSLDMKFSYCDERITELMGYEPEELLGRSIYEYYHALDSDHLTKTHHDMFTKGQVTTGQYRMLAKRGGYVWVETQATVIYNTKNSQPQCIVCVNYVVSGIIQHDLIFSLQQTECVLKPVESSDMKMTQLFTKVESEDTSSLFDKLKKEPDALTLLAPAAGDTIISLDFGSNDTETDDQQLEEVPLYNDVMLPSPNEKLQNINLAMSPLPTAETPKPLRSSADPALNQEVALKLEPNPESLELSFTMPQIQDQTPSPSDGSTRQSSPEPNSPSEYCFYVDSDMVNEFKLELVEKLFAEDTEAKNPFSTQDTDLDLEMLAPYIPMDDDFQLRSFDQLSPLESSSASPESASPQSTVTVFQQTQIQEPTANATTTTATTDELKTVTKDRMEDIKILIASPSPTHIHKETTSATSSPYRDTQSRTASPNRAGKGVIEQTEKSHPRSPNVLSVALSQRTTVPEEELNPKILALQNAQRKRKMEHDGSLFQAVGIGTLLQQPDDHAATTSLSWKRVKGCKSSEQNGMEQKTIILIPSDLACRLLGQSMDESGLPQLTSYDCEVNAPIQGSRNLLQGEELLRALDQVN

Nc1ccccc1N
inactive: [3] | [4] | [5] | [7] | [9] | [11] | [13] | [18]
active: [1] 86.4 µM | [2] 67.7 µM | [6] 74 µM | [8] 66.8 µM | [10] 13.4 µM | [12] 72.3 µM | [14] 3.62 µM | [15] 62.7 µM | [16] 50 µM | [17] 71.4 µM

CCCCCCC(=O)OCC
inactive: [2] | [3] | [4] | [19] | [5] | [6] | [7] | [9] | [10] | [11] | [12] | [13] | [14] | [15] | [16]

CCCCc1ccc2c(n1)[C@@H](c1ccc(OC)cc1C[C@H](C)C(=O)O)[C@H](C(=O)O)[C@H]2c1ccc2c(c1)OCO2
inactive: [2] | [3] | [4] | [19] | [5] | [6] | [7] | [9] | [10] | [11] | [12] | [13] | [14] | [20] | [15] | [16] | [17] | [18]

NCCO
inactive: [1] | [2] | [3] | [4] | [5] | [7] | [8] | [9] | [10] | [11] | [12] | [13] | [14] | [15] | [16]

Oc1ccc2ccccc2c1N=Nc1ccccc1
inactive: [4] | [19] | [5] | [7] | [9] | [11] | [13] | [20]
active: [2] 12.6 µM | [3] 24.6 µM | [8] 50 µM | [10] 5.48 µM | [12] 15.7 µM | [14] 3.66 µM | [15] 11.8 µM | [16] 1.7 µM

Cc1cccc(Nc2cc(Cl)nc(SCC(=O)O)n2)c1C
inactive: [1] | [2] | [3] | [4] | [7] | [9] | [10] | [11] | [12] | [13] | [14] | [15] | [16] | [17]
active: [6] 6.99 µM

CCCCCCCCCCCCCCCCCC(=O)O
inactive: [2] | [3] | [4] | [19] | [5] | [7] | [9] | [10] | [11] | [12] | [13] | [14] | [20] | [15] | [16]

CCOC(=O)C(C)(C)Oc1ccc(Cl)cc1
inactive: [2] | [3] | [4] | [7] | [8] | [9] | [10] | [11] | [12] | [13] | [14] | [15] | [16] | [18]
